Among the data in PubChem BioAssay (NCI) are growth values, retold here.

Structures are written as SMILES. This is part of a sample that, as a whole, favours compounds with a hit. Of some 83,000 tested, about 20% had one in any assay.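 Each cell line was grown in a 96-well plate and treated with one concentration of compound for 48 hours. Values below 10 were considered active.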 A number with no mark means an inactive call. Calls of active or inactive are those of the source.

The assay relates to EKVX NSCLC. As to the kind of experiment: NCI-60 one-dose screen, 48 h (100 = growth as untreated, 0 = no growth, -100 = all killed). To be noted: 10 µM unless noted. The procedure:
Growth inhibition of the EKVX human Non-Small Cell Lung tumor cell line is measured as a screen for anti-cancer activity. Cells are grown in 96 well plates and exposed to the test compound for 48 hours. Compounds are tested at a single concentration, which is 10^-5 M for most compounds. The reported endpoint is percent growth (GI% or GIPRCNT), where numbers from 0 - 100% represent growth inhibition, and numbers from -100% - 0 represent cell death. For example, a value of 40 represents 60% growth inhibition. A value of 0 means no net growth occurred over the course of the experiment. A value of -40 indicates 40% of cells at the beginning of the experiment died by the end of the experiment. A value of -100 means all cells are dead at the end of the experiment.
NCI-60 Human Tumor Cell Lines Screen was performed using the standard one-dose NCI protocol, which is described in more detail at https://dtp.cancer.gov/discovery_development/nci-60/default.htm.
Compounds with GIPRCNT values below 10 were considered active. Activity score was based on GIPRCNT using the following formula: […]
Score is 0 for GIPRCNT values of 100 or above, 50 for GIPRCNT values of 0, and 100 for GIPRCNT values of -100.
Take `O=P([O-])(O)OP(=O)([O-])O.[NH-][C@H]1CCCC[C@@H]1[NH-].[OH-].[OH-].[Pt+4]`: the growth was 100%.

For `COc1ccc2c(c1)C=CC(C#N)N2C(=O)c1ccccc1` (stereo not given), the growth is 49.8%.

Regarding `C=C1C(=O)O[C@H]2[C@H]1CC/C(Cn1cc(-c3ccsc3)nn1)=C\CC[C@@]1(C)O[C@@H]21`, the growth was -80.3% (active).

On to `Nc1cc2c(cc1N)-c1cc(N)c(N)cc1C2`, for which the growth was 89.2%.

Take `CCN1C(=O)N[C@H]2[C@@H]3NC(=O)c4ccc(Cl)n4[C@@H]3C[C@]21O`: the growth is 10.8%.

As for `CCCCCCCN(CCCCCCC)C(=N)c1ccc(OC)c2ccccc12`, the growth was -21.7% (active).

For `O=C(Nc1ccc(I)cc1)c1cccc([N+](=O)[O-])c1O`, the growth was 8.49% (active).

For the compound `O=c1oc2c([nH]c3ccc4ccccc4c32)c2ccccc12`, the growth is 85.4%.

Regarding `CC/C=C\C/C=C\C[C@H](O)C/C=C1/C(=O)C=C[C@H]1C/C=C\CCC(=O)OC`, the growth is 39% [8.25 µM].

With `COc1ccc(/C=C/C(=O)OCC(=O)NNC(=O)c2ccccc2)cc1OC`, the growth is 84.4%.

Take `COc1ccc2c(c1)C(C)Cc1c(N(C)C)ncnc1N2C` (stereo not given): the growth is 41.2%.

With `Cc1ccc(S(=O)(=O)OCC(=O)Nc2ccc(C(=O)O)c(O)c2)cc1`, the growth was 103%.

Turning to `C=C1C(=O)O[C@H]2[C@H]1CC/C(COC(=O)NCc1cc(OC)cc(OC)c1)=C\CC[C@@]1(C)O[C@@H]21`, the growth is 40.5%.

Take `C=C1C(=O)O[C@H]2[C@H]1CC/C(COC(=O)NCCc1ccc(OC)cc1)=C\CC[C@@]1(C)O[C@@H]21`: the growth is 53.3%.

Turning to `CC(=O)c1cc(C(=O)c2ccc3c(c2)Sc2ccccc2N3)c2cc(C)ccn12`, the growth is 31.1%.

Regarding `COc1ccc(/C=c2\sc3n(c2=O)C2C(NN=3)N(C)C(=O)N2C)cc1` (stereo not given), the growth was 56.7%.

Turning to `Cc1ccc2c(c1)ncn2-c1ncnc2c1CC(C)c1ccccc1N2C` (stereo not given), the growth was 40.8%.

As for `O=C(c1ccccc1)C(Cl)C(Cl)c1ccccc1` (stereo not given), the growth was 79%.

As for `COc1cc2oc(-c3cccc(NC(=O)Nc4ccc5c(c4)OCO5)c3)cc(=O)c2c(OC)c1OC`, the growth was 86.2%.

Consider `C/C(=N\NC(=O)CC#N)c1cc2cc(Cl)ccc2o1`, for which the growth was 33.6%.

On to `COc1cc(C(=O)CCCl)ccc1O`, for which the growth is 93.7%.

With `Clc1nc(Cl)c2ncn(C/C=C/Cn3cnc4c(Cl)nc(Cl)nc43)c2n1`, the growth is 86.6%.

Regarding `CSc1ccccc1C#C/C=C\C#Cc1ccccc1N1CCCCC1=O`, the growth was 91.5%.

Turning to `CCN1C(=O)/C(=c2\sc3n(c2=O)C2C(NN=3)N(CC)C(=S)N2CC)c2ccccc21` (stereo not given), the growth was 96.9%.

Take `O=C(CSc1nc(-c2ccc(Cl)cc2)cn1-c1ccc(Cl)cc1)c1ccc(Br)cc1`: the growth is 69.1%.

For the compound `NC(C(=O)O)C(O)c1ccc(OCc2ccccc2)c(OCc2ccccc2)c1` (stereo not given), the growth is 104%.

As for `CCCCC[C@@H]1Cc2cc(O)c(C(=O)O)c3c2[C@H](C[C@@]2(CCCO2)O3)O1`, the growth was 108%.

Take `O=[N+]([O-])c1cccc(-c2cc(-c3cc(Br)ccc3O)[nH]n2)c1`: the growth was 18.1%.

In the case of `CCN(Cc1ccc(CN(CC)C(=O)C(Cl)(Cl)Cl)cc1)C(=O)C(Cl)(Cl)Cl`, the growth is 68.3%.

`O=C(/C=C/CN1CCOCC1)Nc1cc2c(Nc3ccc(F)c(Cl)c3F)ncnc2cc1OCCOC(F)F`: the growth is 24.8%.

Take `NC(=O)c1c(NC(=O)c2ccc(OCC3CCCO3)cc2)sc2c1CCCC2` (stereo not given): the growth is 89.6%.

In the case of `O=C(C[N+](=O)[O-])c1ccc(Cl)cc1`, the growth is 107%.

`O=C1CCC(=O)N1Cc1ccccc1`: the growth is 97.3%.

As for `O=C(Cc1c(F)cccc1Cl)Nc1ccc(S(=O)(=O)Nc2ncccn2)cc1`, the growth is 100%.

As to `O=c1cc(C2NCCc3c2[nH]c2ccccc32)c2c(ccc3ccccc32)o1` (stereo not given), the growth was 75.3%.

With `CCSc1nnc(NC(=O)Cc2ccc(Cl)cc2)s1`, the growth was 103%.

As to `Cc1oc2ncnc(Nc3ccccc3)c2c1C(=O)NCCO`, the growth was 97.6%.

In the case of `COc1ccccc1OCC(=O)Nc1sc2c(c1C(N)=O)CCC2`, the growth was 99.9%.

For the compound `O=C(O)C(=Cc1c2ccccc2cc2ccccc12)C(=O)O`, the growth is 104%.

As to `O=C(CNC(=O)c1cccc2ccccc12)Nc1ccccc1Oc1ccccc1`, the growth was 26.3%.
